Bioassay records from PubChem BioAssay.
Most compounds without a hit are left out; they make up all but 3.5% or so of the library.
NS1 function inh: blocks influenza NS1 protein function; Potency, µM (series often up to 46.1 µM); 270,000 compounds, 0.4% hits; calls by dose curve; further: actives are rising curves; nearly all actives have a fitted effect of over 50% in size
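Growth recovery, yeast-based: influenza A NS1 expressed in S. cerevisiae causes slow growth, and suppressors are detected by OD600. The parent strain without NS1 is used as positive control.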
RE007 growth inh: less growth of the S. pombe RE007 Vpr strain; S. pombe RE007 Vpr strain, BacTiter-Glo ATP luminescence, 24 h; Potency, µM (top dose mostly 92.2 µM), hits mostly inhibitors; 360,000 compounds, 0.21% hits; AID 651644; active means well fitted falling curve with a large enough effect; inconclusive means small, poorly fitted or top-dose-only effect; inactive means no such curve, though single readings can be large or run the other way; further: nearly all actives have a fitted effect of over 50% in size
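Fission yeast strain RE007, carrying one chromosomally integrated HIV-1 vpr copy, was seeded at OD 0.01 in PMG+AL medium with 23 nL pinned compound. After 24 h at 30 °C and 99% humidity, viability was read by BacTiter-Glo luminescence.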
Tb PYK inh: blocks Trypanosoma brucei pyruvate kinase; Q57TT1; TbPYK enzyme, Kinase-Glo Plus ATP luminescence, 45 min; Potency, µM (series often up to 76.8 µM), most hits filed as inhibitors; 410,000 compounds, 0.12% hits; AID 624173; further: nearly all actives have a fitted effect of over 50% in size
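Activity of T. brucei pyruvate kinase was followed by Kinase-Glo Plus luminescence after the enzyme reacted 45 min at room temperature with 130 uM ADP (final) and substrate. Test compounds were added before ADP at multiple concentrations.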
FBPA Giardia inh: inhibitors of Giardia lamblia fructose-1,6-bisphosphate aldolase. A8B2U2. purified Giardia FBPA. Potency, µM (doses to about 59.6 µM), hits mostly inhibitors. 290,000 compounds, 0.71% hits. AID 2451; further: nearly all actives have a fitted effect of over 55% in size
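40 nM FBPA preincubated 10 min at RT with compound (up to 57.5 uM final), then substrate plus GAPDH/TPI/NAD/arsenate coupling and diaphorase/resazurin added. Fluorescence read after 20 min at RT, 525/598 nm.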
LmPK inh: inhibitors of Leishmania mexicana pyruvate kinase; Q27686; purified LmPK, Kinase-Glo ATP luminescence, 1 h; Potency, µM (titrated, usually from 57.5 µM), hits mostly inhibitors; 290,000 compounds, 0.37% hits; AID 1721
Target sequence (Q27686 whole entry, looked up): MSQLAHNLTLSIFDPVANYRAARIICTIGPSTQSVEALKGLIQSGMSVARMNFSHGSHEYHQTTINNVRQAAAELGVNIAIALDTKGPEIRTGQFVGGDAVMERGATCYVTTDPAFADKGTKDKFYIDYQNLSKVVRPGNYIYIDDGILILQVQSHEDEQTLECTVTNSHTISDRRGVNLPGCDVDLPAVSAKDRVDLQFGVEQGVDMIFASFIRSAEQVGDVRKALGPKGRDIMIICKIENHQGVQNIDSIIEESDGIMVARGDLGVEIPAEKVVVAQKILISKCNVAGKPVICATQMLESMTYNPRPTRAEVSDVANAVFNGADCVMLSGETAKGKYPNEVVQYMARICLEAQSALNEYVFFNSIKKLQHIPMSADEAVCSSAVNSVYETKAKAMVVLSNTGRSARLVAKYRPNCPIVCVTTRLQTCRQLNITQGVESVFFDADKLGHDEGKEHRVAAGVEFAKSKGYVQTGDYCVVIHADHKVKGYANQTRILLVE
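Purified LmPK (0.1 nM) converted ADP (0.1 mM) to ATP with PEP (0.5 mM) in imidazole buffer pH 7.2 with KCl and MgCl2, 1 h at room temperature. ATP was read by Kinase-Glo luminescence; data normalized to uninhibited and no-enzyme controls.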
Sm TGR inh: S. mansoni TGR enzyme inhibition; purified TGR, DTNB reduction, TNB absorbance 405 nm; Potency, µM (highest dose often 114 µM), usual class: inhibitors; 360,000 compounds, 3% hits; AID 485364; further: nearly all actives have a fitted effect of over 60% in size
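Kinetic colorimetric format: TGR-catalysed, NADPH-driven DTNB reduction monitored via TNB absorbance. Enzyme dispensed at 20 nM; compound exposure 15 min at room temperature before reaction start.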
Numbers stand for hits; i = inactive; ? = inconclusive; nt = not tested or not shown; [ ] = remark or other dose. Unless noted, the call rests on the fitted dose curve; in most records, active means well fitted curve in the direction sought with a large enough effect; inconclusive means small, poorly fitted or top-dose-only effect, or another doubt; inactive means no such curve, though single readings can be large; an effect the other way counts as inactive or inconclusive.

SMILES | NS1 function inh | RE007 growth inh | Tb PYK inh | FBPA Giardia inh | LmPK inh | Sm TGR inh
CCOc1ccc(-c2nnc(SCC(=O)NCc3ccccc3Cl)o2)cc1 | nt | nt | i | nt | nt | 20µM
COc1ccccc1C(CC(=O)Nc1nccs1)c1ccco1 (stereo not drawn) | i | i | i | i | i | 50µM
COc1ccc(OC)c(C2C(C#N)=C(N)N(N(C)C)C3=C2C(=O)CCC3)c1 (stereo not drawn) | i | i | i | i | i | i
O=C(Nc1nnc(C2CC2)s1)C1Cc2ccccc2CN1C(=O)c1ccco1 (stereo not drawn) | nt | i | i | i | i | 12.6µM
O=C(NCCN1CCN(Cc2ccccc2)CC1)C1c2ccccc2C(=O)N2CCc3ccccc3C12 (stereo not drawn) | i | i | i | i | i | i
CCn1c(C(=O)Nc2ccc(C)cc2C)cc2sc(Cl)cc21 | nt | nt | i | nt | nt | i
C1=C(c2ccccc2)CCN(c2nc3ccccc3n3cnnc23)C1 | i | i | i | i | i | 3.5µM
Cc1ccc(C(=O)CCNc2cccc(Br)c2)o1 | i | ? | i | i | i | 56µM
Nc1n[nH]c2cc(=O)n(-c3cccc(C(F)(F)F)c3)nc12 | nt | i | i | i | i | 22.4µM
CC(=O)Nc1ccccc1-c1nc2ccccc2n(CC(=O)Nc2ccc(C)c(Cl)c2)c1=O | nt | nt | i | nt | nt | i
CCCCCCOC(=O)c1ccccc1NC(=O)/C=C/C(=O)O | i | ? | i | i | i | 45µM
O=C1C2ON(c3ccccc3)C(c3ccncc3)C2C(=O)N1c1ccc(Br)cc1 (stereo not drawn) | i | i | i | i | i | 45µM
CCC(C)Nc1nc2c(c(=O)[nH]c(=O)n2C)n1Cc1ccc(F)cc1 (stereo not drawn) | nt | nt | i | nt | nt | i
CCOc1ccc(N2C(=O)CC(Sc3n[nH]c(-c4ccccc4)n3)C2=O)cc1 (stereo not drawn) | i | ? | i | i | i | 0.63µM
Cc1cc(=O)[nH]c(SCC(=O)C23CC4CC(CC(C4)C2)C3)c1C#N | i | i | i | i | i | 16µM
CC(C)(C)NC(=O)CN1CCN(C(=O)CCl)CC1 | nt | i | i | i | i | 45µM
Cc1ccc(S(=O)(=O)c2nc(-c3cccc(Cl)c3)oc2NCc2ccccc2)cc1 | nt | nt | i | nt | nt | i
Cc1ccc(/C=C/C(=O)Nc2cccc(S(=O)(=O)N3CCOCC3)c2)o1 | ? | i | ? | i | i | 11.2µM
COc1cc(CNc2ccc(O)cc2)cc(Br)c1OCc1ccccc1F | i | i | ? | 16µM | i | i
Brc1ccc(-c2cc3c(N4CCN(c5ccccc5)CC4)nccn3n2)cc1 | nt | nt | i | nt | nt | i
Cc1ccc(N2CC(C(=O)NCc3ccc(C)n3C)CC2=O)cc1 (stereo not drawn) | nt | i | i | ? | i | 39.8µM
CCc1ccc(-n2c(SCc3nc(-c4cc(OC)ccc4OC)no3)nnc2-c2ccccc2)cc1 | nt | nt | i | nt | nt | i
Cc1ccc(O)c(N=Nc2nccs2)c1 | nt | 18µM | i | nt | nt | i
Cn1c(CNC(=O)C2CCCCC2)cc2ccccc21 | i | i | i | i | i | i
CCOC(=O)c1ccccc1NC(=O)/C=C/C(=O)O | i | i | i | i | i | ?
SMILES | NS1 function inh | RE007 growth inh | Tb PYK inh | FBPA Giardia inh | LmPK inh | Sm TGR inh
COc1ccc(C(=O)Nc2ccc(N3CCOCC3)cc2)cc1OC | i | ? | i | i | 16µM | i
CN1CCN(C(=O)C2=C[C@H](c3ccc4c(c3)OCO4)C[C@H](OCCCCO)O2)CC1 | nt | i | i | nt | nt | nt
COc1cc(-c2nc3nc[nH]n3c2Nc2ccc(C(C)C)cc2)ccc1O | nt | nt | i | nt | nt | 14.1µM
O=C(Nc1ccc(Cl)cc1)c1cc(S(=O)(=O)NC2CCCCCC2)ccc1F | nt | nt | i | nt | nt | i
CCOc1ccc(C(=O)c2ccc(O)c(O)c2O)cc1 | nt | nt | nt | 16µM | nt | nt
CC(C)C1Oc2ccccc2N(CC(=O)N(Cc2ccccn2)CC2CCCO2)C1=O (stereo not drawn) | i | i | i | i | i | i
